{
  "source": "the supplement of paper PMC4709259",
  "note": "Structures can show the parent of a compound that is named as a salt. ± gives the standard deviation.",
  "data": [
    {"tested_on": "Jurkat", "test": "cell count relative to DMSO control (fraction of control); higher = more cells (less growth inhibition)", "conditions": "48 h", "values": [
      {"compound": "Cc1onc(-c2ccccc2Cl)c1C(=O)N[C@@H]1C(=O)N2[C@@H]1SC(C)(C)[C@@H]2C(=O)O", "note": "[Cloxacillin·Na] (concentration: 25 µM)", "cell count": "0.703 ± 0.056"},
      {"compound": "CCCc1nc(C(C)(C)O)c(C(=O)O)n1Cc1ccc(-c2ccccc2-c2nnn[nH]2)cc1", "note": "[Olmesartan] (concentration: 25 µM)", "cell count": "1.16 ± 0.1"},
      {"compound": "NCC[C@H](O)C(=O)N[C@@H]1C[C@H](N)[C@@H](O[C@H]2O[C@H](CN)[C@@H](O)[C@H](O)[C@H]2O)[C@H](O)[C@H]1O[C@H]1O[C@H](CO)[C@@H](O)[C@H](N)[C@H]1O", "note": "[Amikacin Disulfate] (concentration: 25 µM)", "cell count": "0.921 ± 0.014"},
      {"compound": "C[C@@H]1C[C@H]2[C@@H]3CCC4=CC(=O)C=C[C@]4(C)[C@@]3(Cl)[C@@H](O)C[C@]2(C)[C@@]1(OC(=O)c1ccco1)C(=O)CCl", "note": "[Mometasone Furoate] (concentration: 25 µM)", "cell count": "0.47 ± 0.17"},
      {"compound": "NC(=O)N1c2ccccc2CC(=O)c2ccccc21", "note": "[Oxcarbazepine] (concentration: 25 µM)", "cell count": "0.772 ± 0.15"},
      {"compound": "Cc1ccc(C)c(OCCCC(C)(C)C(=O)O)c1", "note": "[Gemfibrozil] (concentration: 25 µM)", "cell count": "0.91 ± 0.048"},
      {"compound": "OCCN1CCN(CCCN2c3ccccc3Sc3ccc(C(F)(F)F)cc32)CC1", "note": "[Fluphenazine·HCl] (concentration: 2.5 µM)", "cell count": "0.701 ± 0.079"},
      {"compound": "CCOc1nc2cccc(C(=O)O)c2n1Cc1ccc(-c2ccccc2-c2nnn[nH]2)cc1", "note": "[Candesartan] (concentration: 25 µM)", "cell count": "0.901 ± 0.11"},
      {"compound": "CO[C@H]1C[C@@H]2CC[C@@H](C)[C@@](O)(O2)C(=O)C(=O)N2CCCC[C@H]2C(=O)O[C@H]([C@H](C)C[C@@H]2CC[C@@H](OC(=O)C(C)(CO)CO)[C@H](OC)C2)CC(=O)[C@H](C)/C=C(\\C)[C@@H](O)[C@@H](OC)C(=O)[C@H](C)C[C@H](C)/C=C/C=C/C=C/1C", "note": "[Temsirolimus] (concentration: 25 µM)", "cell count": "0.358 ± 0.15"},
      {"compound": "Cc1oncc1C(=O)Nc1ccc(C(F)(F)F)cc1", "note": "[Leflunomide] (concentration: 25 µM)", "cell count": "0.606 ± 0.038"},
      {"compound": "C=C[C@H]1CN2CC[C@H]1C[C@@H]2[C@@H](O)c1ccnc2ccc(OC)cc12", "note": "[Quinidine·HCl·H2O] (concentration: 25 µM)", "cell count": "0.665 ± 0.11"},
      {"compound": "Nc1nc2ccc(OC(F)(F)F)cc2s1", "note": "[Riluzole·HCl] (concentration: 2.5 µM)", "cell count": "0.573 ± 0.029"},
      {"compound": "CC(=O)S[C@@H]1CC2=CC(=O)CC[C@]2(C)[C@H]2CC[C@@]3(C)[C@@H](CC[C@@]34CCC(=O)O4)[C@H]12", "note": "[Spironolactone] (concentration: 25 µM)", "cell count": "0.455 ± 0.032"},
      {"compound": "CC(C)(C)NCC(O)c1cc(O)cc(O)c1", "note": "(stereo unspecified) [Terbutaline Hemisulfate] (concentration: 25 µM)", "cell count": "0.503 ± 0.057"},
      {"compound": "CCCCC[C@H](O)/C=C/[C@H]1[C@H](O)CC(=O)[C@@H]1C/C=C\\CCCC(=O)O", "note": "[Dinoprostone] (concentration: 25 µM)", "cell count": "0.399 ± 0.11"},
      {"compound": "CNCCCC12CCC(c3ccccc31)c1ccccc12", "note": "[Maprotiline·HCl] (concentration: 2.5 µM)", "cell count": "0.788 ± 0.053"}
    ]}
  ]
}
